{"source": "PubChem BioAssay AID2501", "about": "(Southern Research Specialized Biocontainment Screening …, 2010)", "note": "In all, about 2,200 compounds went through this assay and about 1,200 (55%) were called active. So high a share suggests a set chosen from earlier hits. Some of the results follow. Values without a mark were called inactive. Cut-off not given; nearly all actives show IC50 up to about 92 µM."}
{"assay": "counter assay for TAg ATPase ADP read-out – biochemical, ADP-Hunter, fluorescence, counter-screen (AID 2501);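 further: purified T antigen ATPase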;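 on inhibition: 0% = enzyme with vehicle and 100% = reference inhibitor wells; higher means more inhibition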", "conditions": "series mostly up to 100 µM; inhibition: at the top concentration"}
{"compound": "Cc1ccc2c(c1)NC(=O)c1cccnc1N2", "IC50": "4.54 µM (active)"}
{"compound": "COc1cc(OC)c(C2CC(=O)N3CN(c4ccccc4C)CSC3=C2C#N)cc1OC", "note": "(stereo not drawn)", "inhibition": "26.7%"}
{"compound": "NS(=O)(=O)c1ccc(N/N=C/c2ccc[nH]2)c([N+](=O)[O-])c1", "IC50": "14.6 µM (active)"}
{"compound": "Nc1nc(-c2cccs2)c(NC(=O)c2ccccc2)s1", "IC50": "10.4 µM (active)"}
{"compound": "Cc1cc(C)nc(SSc2nc(C)cc(C)n2)n1", "inhibition": "-11%"}
{"compound": "COc1cc(SC#N)ccc1N=Cc1c(C)[nH]n(-c2ccc(C)cc2C)c1=O", "inhibition": "21.9%"}
{"compound": "CCOC(=O)C1=C(C)N(c2ccccc2)C(=O)/C1=C\\c1ccc(O)c(OC)c1", "inhibition": "-43.5%"}
{"compound": "COc1cc(/C=N/NC(=O)c2cccc(S(=O)(=O)N3CCCC3)c2)ccc1O", "IC50": "4.27 µM (active)"}
{"compound": "Cc1ccc(NC(=O)CCSc2nnc(Cc3ccccc3)o2)cc1", "inhibition": "-6.04%"}
{"compound": "CCOC(=O)C1=C(C)NC(=S)NC1c1ccc(OC(=O)c2ccco2)cc1", "note": "(stereo not drawn)", "inhibition": "27.4%"}
{"compound": "O=C(Nc1ccc(O)cc1)c1ccc2c(c1)C(=O)N(N1C(=O)c3ccccc3C1=O)C2=O", "IC50": "6.05 µM (active)"}
{"compound": "CCSc1nc2ccccc2n1CC(=O)OC", "inhibition": "28.2%"}
{"compound": "CCN(CC)c1ccc(NC(=O)c2cccnc2)c(C)c1", "IC50": "6.37 µM (active)"}
{"compound": "NC1=NC(=O)S/C1=C\\c1ccc(O)cc1", "IC50": "3.6 µM (active)"}
{"compound": "CC(=O)Oc1ccc(C(=O)OCC(=O)c2c(N)n(C)c(=O)n(C)c2=O)cc1OC(C)=O", "IC50": "5.13 µM (active)"}
{"compound": "COc1cc(/C=C2\\NC(=S)N(C)C2=O)ccc1O", "IC50": "3.23 µM (active)"}
{"compound": "O=C(NC1CCCC1)C(c1ccc(F)cc1)N(Cc1ccc(F)cc1)C(=O)c1ccn[nH]1", "note": "(stereo not drawn)", "inhibition": "-25.8%"}
{"compound": "O=c1c2c3c(sc2n2c(=S)[nH]nc2n1-c1ccccc1)CCC3", "IC50": "18.4 µM (active)"}
{"compound": "CC(C)(C)c1ccc(OCCC(=O)NNC(=O)c2ccccc2)cc1", "IC50": "41.8 µM (active)"}
{"compound": "COc1ccc(N2CSC3=C(C#N)C(c4ccc(OC)c(OC)c4)CC(=O)N3C2)c(OC)c1", "note": "(stereo not drawn)", "IC50": "24.8 µM (active)"}
{"compound": "COc1ccccc1N1CCN(/N=C/c2ccc(O)c(O)c2)CC1", "IC50": "5.45 µM (active)"}
{"compound": "Cc1ccc(C2=NC(=O)/C(=C/c3cc(O)c(O)c(Br)c3)S2)cc1", "IC50": "11 µM (active)"}
{"compound": "CCN1C(=O)CC(N2CCC(Nc3ccc(OC)cc3)CC2)C1=O", "note": "(stereo not drawn)", "IC50": "4.87 µM (active)"}
{"compound": "O=C(O)c1ccc(-n2c(-c3cc(-c4ccco4)[nH]n3)n[nH]c2=S)cc1", "inhibition": "27.3%"}
{"compound": "CSc1nc(-c2ccco2)nn1S(C)(=O)=O", "inhibition": "-7.36%"}
{"compound": "CCC(=Nc1ccccc1O)C1=C(O)CC(c2ccccc2)CC1=O", "note": "(stereo not drawn)", "IC50": "8.32 µM (active)"}
{"compound": "CCn1c(SCC(=O)Nc2ccccc2C)nnc1-c1ccccc1O", "inhibition": "0.55%"}
{"compound": "CCOc1cc(/C=C2\\C(=N)N3N=C(S(=O)(=O)CC)SC3=NC2=O)ccc1OC(=O)c1ccco1", "inhibition": "8.45% [at 6.25 µM]"}
{"compound": "CC1=C(C)CS(=O)N(S(=O)(=O)c2ccc(Cl)cc2)C1", "note": "(stereo not drawn)", "inhibition": "11.5%"}
{"compound": "Cc1cc(C)n2nc(C(=O)N/N=C/c3ccc(O)cc3)nc2n1", "IC50": "2.32 µM (active)"}
{"compound": "O=[N+]([O-])c1ccc(Sc2nc3ccccc3o2)c([N+](=O)[O-])c1", "inhibition": "3.97%"}
{"compound": "Cc1occc1-c1nnc(SCC(=O)c2ccccc2)n1CC1CCCO1", "note": "(stereo not drawn)", "inhibition": "-2.27%"}
{"compound": "COc1ccc(/C=C2\\C(=O)ON=C2c2ccccc2)cc1OC", "inhibition": "4.03%"}
{"compound": "Nc1nc2ccc(O)cc2s1", "IC50": "2.36 µM (active)"}
{"compound": "CN1C(=O)/C(=C/c2ccc(-c3ccccc3[N+](=O)[O-])o2)SC1=Nc1ccc(Cl)c(C(=O)O)c1", "IC50": "92.5 µM (active)"}
{"compound": "O=C(N/N=C/C=C\\c1ccco1)c1ccccn1", "inhibition": "-15.2%"}
{"compound": "CCN(CC)c1ccc(NC(=O)COC(=O)c2ccc3ccccc3n2)cc1", "IC50": "2.2 µM (active)"}
{"compound": "COc1ccc(S(=O)(=O)c2c(N)n(Cc3ccco3)c3nc4ccccc4nc23)cc1", "inhibition": "-2.25%"}
{"compound": "COc1ccc(OC)c(C2C(C(=O)c3ccc(C)o3)=C(O)C(=O)N2CCN2CCOCC2)c1", "note": "(stereo not drawn)", "inhibition": "-6.16%"}
{"compound": "COc1ccc(C(C)=O)cc1COC(=O)CCNS(=O)(=O)c1ccc(C(C)=O)cc1", "inhibition": "-1.69%"}
{"compound": "O=C(O)Cc1c[nH]c2cccc(O)c12", "IC50": "34.4 µM (active)"}
{"compound": "O=C(NC(=S)Nc1ccc(O)cc1)c1ccccc1Cl", "IC50": "2.31 µM (active)"}
{"compound": "CC(C)c1ccc(C2CC(=O)N3CN(C)CSC3=C2C#N)cc1", "note": "(stereo not drawn)", "inhibition": "13.5%"}
{"compound": "COc1cc(/C=C2\\SC(c3ccc(C)cc3)=NC2=O)cc(OC)c1O", "IC50": "2.62 µM (active)"}
{"compound": "CCOc1ccc2ccccc2c1C(=O)N[C@@H]1C(=O)N2[C@@H]1SC(C)(C)[C@@H]2C(=O)O", "inhibition": "25.5%"}
{"compound": "Nc1ccc(-c2nc3cc(N)ccc3n2CCO)cc1", "IC50": "9.16 µM (active)"}
{"compound": "Cc1ccc(C)n1-c1cccc(C(=O)O)c1", "inhibition": "-51.9%"}
{"compound": "COc1cccc(C2C([N+](=O)[O-])=C(N)Oc3cc(C)oc(=O)c32)c1", "note": "(stereo not drawn)", "inhibition": "-29.3%"}
